Results taken from ChEMBL document CHEMBL1157539, “Thousands of chemical starting points for antimalarial lead identification” (Nature, 2010).

test system: Plasmodium falciparum; assay: GSK_TCMDC: Inhibition of Plasmodium falciparum Dd2 in whole red blood cells, using parasite LDH activity as an index of growth. Test compounds present at 2uM; type: functional

SMILES | Inhibition [%]
CC(=O)Nc1ccc2[nH]cc(C3CCN(CCC4CCN(C(=O)/C=C/c5ccc(Cl)c(Cl)c5)CC4)CC3)c2n1 | 80
CC(C)(C)NS(=O)(=O)c1cc(C(=O)N2CCC(CCN3CCC(O)(c4cccc(C(F)(F)F)c4)CC3)(c3cccc(F)c3)CC2)c(Cl)cc1F | 55
COc1ccc(-n2ccnc2SCC(=O)Nc2cccc(C(F)(F)F)c2)c(OC)c1 | 88
Br.Cn1c(=N)n(CC(=O)OCc2ccc(OCc3ccccc3)cc2)c2ccccc21 | 74
Br.CC1(C)NC(N)=NC(=N)N1OCCCc1c(Cl)cccc1Cl | 97
Cc1cccn2c(=O)c3cc(C(=O)NC(C)c4ccccc4)c(=N)n(CCN4CCOCC4)c3nc12 (stereo not drawn) | 5
O=C(CCCc1ccccc1)Nc1cccc(N2CCC(N3CCN(c4ccccc4O)CC3)CC2)c1 | 41
CN(C)CC(O)COc1ccc(Nc2ncc([N+](=O)[O-])c(Nc3ccccc3O)n2)cc1.O=C(O)C(F)(F)F (stereo not drawn) | 20
O=C(/C=C/c1ccc(Cl)cc1)NCCCCCN1CCN(C(=O)C=Cc2ccc(Cl)c(Cl)c2)CC1.O=C(O)C(F)(F)F | 0
COc1ccc2c(=NN=Cc3ccc(OC)c4ccccc34)cc(C)[nH]c2c1 | 99
O=C(Nc1ccc2ccccc2c1)N(CCCn1ccnc1)Cc1csc(-c2ccc(CNCc3ccccc3)cc2)n1.O=C(O)C(F)(F)F | 53
C(=N\Nc1nccc2sc(-c3cccnc3)cc12)/c1ccncc1 | 94
N#Cc1ccc(S(=O)(=O)N2C(c3cccc([N+](=O)[O-])c3)C(C(=O)c3ccccc3)N(C3CCCCC3)C2c2cccc([N+](=O)[O-])c2)cc1 (stereo not drawn) | 79
